One test deals with KRBA1. Kind of test: pooled miR-30 sensor sort-seq; sequence = guide strand. The settings on record: shRNA.
On to TTTGTCGGCAGTTTTGATGGGG, for which the sensor-assay potency score (higher = more potent) was 0.519.

TCTGAGACCTAGAGTCTCCTGG: the sensor-assay potency score (higher = more potent) is -0.0756. In turn, TTCTCCAGCTGAGAAACCGGGC had a sensor-assay potency score (higher = more potent) of -0.802. In turn, TTCTTCACTGTGTGATCTGTGG gave a sensor-assay potency score (higher = more potent) of -0.539.

TCTTCCATGTCCAAGCTCCAGG yielded a sensor-assay potency score (higher = more potent) of -1.05. TCTCCAAACAAGAACTCTGGGA displayed a sensor-assay potency score (higher = more potent) of -0.424. In turn, TTGGCTGCAACTCTGGGTCTTC displayed a sensor-assay potency score (higher = more potent) of -0.346. TTGTCTGCTGTCCAGTTCCTGG had a sensor-assay potency score (higher = more potent) of -1.35. Consider TAGAGGACAGCAGCTGCTGGGA, for which the sensor-assay potency score (higher = more potent) was -1.32. Consider TTGTCGGCAGTTTTGATGGGGA, for which the sensor-assay potency score (higher = more potent) was -0.192. The sequence ATTTGATTGAATCTGAGCCAAG registered a sensor-assay potency score (higher = more potent) of -1.53.

Consider TTCACTGTGTGATCTGTGGGGT, for which the sensor-assay potency score (higher = more potent) was 0.493.

The target in the next test is KRBA2. The description is as above. The settings on record: shRNA.
In turn, TATAAGACAATAACTTCTTTGG returned a sensor-assay potency score (higher = more potent) of -0.185.

For the sequence TTGCTGTTGTAACTTTTGCTTT, the sensor-assay potency score (higher = more potent) was -1.09. Same read-out and setting: the figure for ATTGAGCTCATGAACAACCTGG is -0.217. As to TTGCTTTCTACTAACTTTGTTA, the sensor-assay potency score (higher = more potent) came out at 0.0117.

As for TAAGACAATAACTTCTTTGGTG, the sensor-assay potency score (higher = more potent) worked out at 0.507. TTTAGCTTCTTTAACTTCCTTT: the sensor-assay potency score (higher = more potent) was 0.674. TGTGTCTCTGTAGCAATCCTTT: the sensor-assay potency score (higher = more potent) was -1.24.

With TGAACTTGAACTCACCATCGGC, the sensor-assay potency score (higher = more potent) was 0.0582. Sequence TAACAAGACACTGACCACCTCA gave a sensor-assay potency score (higher = more potent) of 0.174. The same measure, in the same setting: for TTGAGCTCATGAACAACCTGGT the value was 0.411.

The target in another test is KRCC1. The test is described as above. To be noted: shRNA.
As for TTCTCTTATGCTTAGACCGCTC, the sensor-assay potency score (higher = more potent) is -0.386.

As to TTTTTCTGAGAAACAGTCCCTC, the sensor-assay potency score (higher = more potent) is -0.167. TTCTTAGAGACTACATCTCGGC displayed a sensor-assay potency score (higher = more potent) of -0.216. In turn, TTAACCTCTCCTTTGTACCCAC gave a sensor-assay potency score (higher = more potent) of -0.366. Same read-out and setting: the figure for TTCTTGTTGATTAAAGTTCAGG is -0.822; for TTGATGAGTACTGGTACTGTTA it is -0.491. Still for that read-out and setting: the figure for TTAGAGACTACATCTCGGCTTT is 0.863; for TTCTGTACTGACATGTACGGTT it is -0.0449; for TTGTTGATTAAAGTTCAGGGGT it is -0.113. The sequence TTTCTTAGAGACTACATCTCGG came in with a sensor-assay potency score (higher = more potent) of -0.234. In turn, TTTCTGTACTGACATGTACGGT returned a sensor-assay potency score (higher = more potent) of -0.751.

Consider TTATCTGAGGAGAAGTGCTTGT, for which the sensor-assay potency score (higher = more potent) amounted to 0.253.

The target in a further test is KRI1. Described as above. To be noted: shRNA.
For TTCTGCAGCAAACTGGAGCCGC, the sensor-assay potency score (higher = more potent) was -0.837. ATGTCCTCGTAGTCCAGCCGGT displayed a sensor-assay potency score (higher = more potent) of -1.51. TTCCTCCACATAACTTTGCGAC: the sensor-assay potency score (higher = more potent) was -0.99.

Turning to TTTGTAAAAGTCCCGCTCCTGC, the sensor-assay potency score (higher = more potent) is -0.976.
Further: reference of the scale not given here.
